In the library only some 1% were active in any assay of this set; here they are far more common.
TRPML1 blocker – inhibitors of human TRPML1 channel. Q9GZU1. TRPML1-inducible cells, Ca2+ dye fluorescence, FDSS; active compounds read low; inhibition of EC80 agonist-evoked calcium signal. activity change, negative = inhibition, % (no concentration beside the values). hit rate 0.02% among 390,000; in the data active = activity change below about -50%; inconclusive = between about -30% and that limit;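 note: stimulus is agonist 54-4 at its EC80 concentration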
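Calcium fluorescence in TRPML1-DL cells induced overnight with Tet: a 110 s read after compound pin addition, then a 110 s antagonist read after challenge with 54-4 at 4 uM final (EC80).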
TRPML1 ag – activates the human TRPML1 channel; TRPML1-expressing cells, Ca2+ dye fluorescence, FDSS; Q9GZU1; hit rate 0.12% among 410,000; activation, % (test concentration not listed); in the data active = activation above about 50%; inconclusive = mostly about 30% to 49%
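In this qHTS format, compounds were pin-transferred onto Ca8-dye-loaded TRPML1-DL cells induced with Tet overnight, and intracellular Ca2+ fluorescence was recorded kinetically for 110 s after a 10 s baseline. A subsequent 4uM final 54-4 (EC80) addition followed by a second 110 s read served as the antagonist phase.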
KCNH2 3.1 block – KCNH2 3.1 (human) potassium channel inhibition; U2OS KCNH2 3.1, thallium flux FluxOr; active compounds read low; activity change, % (tested at about 1.8 µM); hit rate 0.95% among 340,000; AID 720553;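 active = maximum activity change below -70%; inconclusive = maximum activity change from -70% to -50%; inactive = maximum activity change above -50%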;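 note: thallium influx rate constant from kinetic fluorescence after stimulation buffer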
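Steps: virus added to U2OS suspension (4 h, RT, dark); medium with 10% FBS added, cells plated, 37 C overnight; FluxOr/Red40 loading buffer 45 min RT; stimulation buffer, 2 min kinetic read; rate constant normalized.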
TSG101-PTAP inh – blocks PTAP/TSG101 interaction to inhibit HIV-1 budding | Potency, µM (doses to about 115 µM), hits mostly inhibitors | AID 493005 | Fluorescence polarization, FITC-PTAP peptide / Tsg101 binding | 340,000 tested, under 10 active | Q99816; active = well fitted inhibition curve with a large enough effect in the main read-out, with a control signal flat, not every such curve was filed as active; inconclusive = small, poorly fitted or top-dose-only effect, or effect the other way, or a change in a side signal; inactive = no such curve, though single readings can be large or run the other way
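Fluorescence polarization binding of Tsg101 binding domain (10 uM final) to FITC-labeled PTAP peptide (50 nM final) in HEPES pH 7.5 buffer with NaCl, Tween 20, EDTA, TCEP. Compounds added before peptide; binding 20 min at RT.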
GRP78 ERSR act – ER stress response induction in glioma; U87-MG GRP78 promoter luciferase reporter, 16 h; Potency, µM, hits mostly activators; hit rate 0.02% among 420,000; active = well fitted activation curve with a large enough effect; inconclusive = small, poorly fitted or top-dose-only effect; inactive = no such curve, though single readings can be large or run the other way; note: series mostly up to about 76 µM; nearly all actives have a fitted effect of over 35% in size
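Stably transfected U87-MG human glioma cells carrying a GRP78-based luminescent sensor were seeded at 1000 cells/well, pin-dosed with compounds and incubated 16 h. Luciferase reagent was then added, and end-point luminescence was read after 10 min at room temperature.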
KCNH2 WT inh – KCNH2 (human, wildtype) channel inhibition. Q12809. U2OS, BacMam KCNH2, thallium flux FluxOr; active compounds read low. activity change, % at 1.84 µM. hit rate 0.37% among 340,000;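 active = maximum activity change below -70%; inconclusive = maximum activity change between -70% and -50%; inactive = maximum activity change above -50%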
Target sequence (Q12809 whole entry, looked up): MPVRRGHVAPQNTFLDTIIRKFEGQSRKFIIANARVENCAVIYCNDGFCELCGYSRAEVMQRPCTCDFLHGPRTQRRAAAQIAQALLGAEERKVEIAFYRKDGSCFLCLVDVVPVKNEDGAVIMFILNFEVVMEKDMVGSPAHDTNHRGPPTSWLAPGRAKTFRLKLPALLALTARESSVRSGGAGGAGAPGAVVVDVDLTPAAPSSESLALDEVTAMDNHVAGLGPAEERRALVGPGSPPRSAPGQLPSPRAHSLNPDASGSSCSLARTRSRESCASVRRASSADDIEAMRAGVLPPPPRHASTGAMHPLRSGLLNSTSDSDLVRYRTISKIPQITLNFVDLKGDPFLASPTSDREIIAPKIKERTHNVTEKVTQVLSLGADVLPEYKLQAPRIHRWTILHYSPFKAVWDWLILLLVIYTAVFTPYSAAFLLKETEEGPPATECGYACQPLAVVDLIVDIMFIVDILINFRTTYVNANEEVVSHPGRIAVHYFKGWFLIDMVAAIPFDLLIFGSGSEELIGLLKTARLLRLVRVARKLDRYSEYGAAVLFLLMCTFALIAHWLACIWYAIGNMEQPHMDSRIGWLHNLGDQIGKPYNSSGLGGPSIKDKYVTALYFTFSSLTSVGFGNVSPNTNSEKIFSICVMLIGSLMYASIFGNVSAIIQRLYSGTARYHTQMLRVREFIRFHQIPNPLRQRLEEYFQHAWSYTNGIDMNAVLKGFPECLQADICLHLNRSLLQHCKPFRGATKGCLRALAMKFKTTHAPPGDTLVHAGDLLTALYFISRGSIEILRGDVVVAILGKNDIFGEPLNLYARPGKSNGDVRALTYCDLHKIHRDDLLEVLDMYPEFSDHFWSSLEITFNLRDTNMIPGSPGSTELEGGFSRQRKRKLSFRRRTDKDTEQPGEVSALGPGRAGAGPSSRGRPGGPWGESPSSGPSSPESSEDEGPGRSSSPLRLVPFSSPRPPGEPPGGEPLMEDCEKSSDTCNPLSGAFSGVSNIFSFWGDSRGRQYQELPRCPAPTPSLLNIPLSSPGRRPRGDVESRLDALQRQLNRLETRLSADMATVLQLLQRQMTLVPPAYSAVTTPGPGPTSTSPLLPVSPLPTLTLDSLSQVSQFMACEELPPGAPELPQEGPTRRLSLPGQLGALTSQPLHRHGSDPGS
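U2OS cells transduced with wild-type KCNH2 virus are loaded with FluxOr dye for 45 min, and thallium flux is measured in kinetic reads before and after stimulation buffer. Rate constants are normalized to DMSO controls.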
Each line names hits and unclear results; the compound was inactive in the other large screens; ! = not active in a repeat.

COCC1CCCN(Cc2ccc3c(c2)CN(C(=O)c2sc(C)nc2C)CCO3)C1 (stereo not drawn)	none (no result: TRPML1 blocker, TRPML1 ag, KCNH2 3.1 block, TSG101-PTAP inh, KCNH2 WT inh)
Cc1ccc(CN2CC(C(=O)N3CCN(S(=O)(=O)c4ccc(C(C)C)cc4)CC3)CC2=O)cc1 (stereo not drawn)	KCNH2 3.1 block -79
COC(=O)c1c(OCc2cccnc2)cc(=O)n2c1CCN(C(=O)c1cccc(N(C)C)c1)CC2	none (no result: TRPML1 blocker, TRPML1 ag, KCNH2 3.1 block, TSG101-PTAP inh, KCNH2 WT inh)
COc1ccc(C(=O)NC2CCCCCC2)cc1S(=O)(=O)N1CCCC1	none
CO/N=C/c1ccc(N2CCN(C(=O)c3ccc(C)cc3)CC2)c([N+](=O)[O-])c1	KCNH2 3.1 block -97.8
CN1CCN(CCCN2c3ccccc3Sc3ccccc32)CC1	none (no result: TRPML1 blocker, TRPML1 ag, KCNH2 3.1 block, TSG101-PTAP inh, KCNH2 WT inh)
COc1cc(=O)n2c(c1C(=O)N(C)Cc1cscn1)CCN(C(=O)c1ccc(C)c(C)c1)CC2	none (no result: TRPML1 blocker, TRPML1 ag, KCNH2 3.1 block, TSG101-PTAP inh, KCNH2 WT inh)
Cc1ccc(-c2cc(C(=O)NN=C3CCCC3)c3ccccc3n2)cc1	KCNH2 WT inh -197
COCC(=O)Nc1cc(C(=O)N2CC3CCCC2C3)c2c(c1)nc(-c1ccncc1)n2C (stereo not drawn)	none (no result: TRPML1 blocker, TRPML1 ag, KCNH2 3.1 block, TSG101-PTAP inh, KCNH2 WT inh)
CCOc1ccc2c(c1)sc(N)[n+]2Cc1cc(C)cc2cccnc12	KCNH2 3.1 block -87.9
Cc1ccc(CNCC(O)(c2ccccc2)c2ccc(Cl)cc2)cc1 (stereo not drawn)	none (no result: KCNH2 3.1 block)
Cc1ccc(CN2CCOc3ccc(CN4CCC(O)(c5cccnc5)CC4)cc3C2)cc1	none (no result: TRPML1 blocker, TRPML1 ag, KCNH2 3.1 block, TSG101-PTAP inh, KCNH2 WT inh)
Nc1cc(N)c2c(c1)C(=O)c1ccccc1-2	KCNH2 3.1 block -198, KCNH2 WT inh -131
CN(C)c1cc(-c2ccc(Cl)c(Cl)c2)oc(=O)c1Cl	KCNH2 3.1 block -98
C=CCn1c(=N)n(CC(O)COc2ccccc2OC)c2ccccc21 (stereo not drawn)	none
Cc1ccccc1C(=O)NC(C)c1nnc2n1CCN(Cc1ccc(F)cc1)CC2 (stereo not drawn)	none (no result: TRPML1 blocker, TRPML1 ag, KCNH2 3.1 block, TSG101-PTAP inh, KCNH2 WT inh)
O=C(N1CCOCC1)N(Cc1cccs1)C1CCCC1	KCNH2 3.1 block -80
Cc1ccnc(NC(=O)Cc2ccc([N+](=O)[O-])cc2)c1	none
NNC(=O)CN1C(CN2CCOCC2)=Nc2ccc(Br)cc2C1c1ccccc1 (stereo not drawn)	KCNH2 3.1 block -73.2
OC(COC(c1ccccc1)c1ccccc1)CN1CCc2ccccc2C1 (stereo not drawn)	KCNH2 3.1 block inconclusive, KCNH2 WT inh inconclusive
Cc1ccc(OCc2nc(-c3ccc(Cl)cc3)n[nH]2)cc1	KCNH2 WT inh -74
Cc1cc(Nc2cccc(Cl)c2Cl)n2ncnc2n1	KCNH2 WT inh -221.7
O=C(c1nc(SCc2ccc([N+](=O)[O-])cc2)n2ccccc12)C(F)(F)F	KCNH2 3.1 block -71.1
Nc1c(O)ccc2c1C(=O)c1ccccc1C2=O	none
Cc1ccc2cc(CNC(C)c3cccc4ccccc34)c(N3CCC(O)CC3)nc2c1 (stereo not drawn)	none (no result: TRPML1 blocker, TRPML1 ag, KCNH2 3.1 block, TSG101-PTAP inh, KCNH2 WT inh)
COc1ccc(NC(=O)C2CCC(C(C)(C)C)CC2)cc1S(=O)(=O)N1CCCCC1 (stereo not drawn)	TRPML1 ag 83.8
COc1ccc(-c2cc(C#N)nc(Cl)n2)cc1	KCNH2 3.1 block -80.2
O=C(Cn1cncn1)NCCCc1ccccc1	KCNH2 WT inh -177
CCCC(=O)N1CCN(c2ccc(NC(=O)c3cccs3)cc2Cl)CC1	TRPML1 blocker inconclusive
C=CCOc1ccc(C2=NOC(C(=O)Nc3ccc4c(c3)OCCO4)C2)cc1OC (stereo not drawn)	KCNH2 WT inh -189.4
Cc1cc(-c2nn(-c3ccccc3F)cc2CN2CCC(O)CC2)c(C)s1	none
Cc1ccccc1CNC(=O)C1CCCN(c2nnc(C)c3c(C)n(-c4ccccc4)nc23)C1 (stereo not drawn)	KCNH2 3.1 block -71
Cc1ncc2c(c1CNC(=O)/C=C/c1cccs1)CCN(C(=O)C1CC(=O)OC13CCCCC3)C2 (stereo not drawn)	none (no result: TRPML1 blocker, TRPML1 ag, KCNH2 3.1 block, TSG101-PTAP inh, KCNH2 WT inh)

High-throughput results: PubChem, National Center for Advancing Translational Sciences (NCATS)
